In the supplement of paper PMC10849652:
The full data set covers some 7,900 targets. This sample favours those with a hit. About 0.6% of all pairs of compound and target were hits.

Legend:
Assay in all cases: log2 fold change, soluble protein after heating vs DMSO (PISA); higher = thermal stabilisation; K562 cells, 10 uM, 30 min; active = over 0.2 and 3.5 SD of the protein, either way, in both replicates (recomputed)
IRAK-1-4 Inhibitor I = compound: C1COCCN1CCN2C3=CC=CC=C3N=C2NC(=O)C4=CC(=CC=C4)[N+](=O)[O-] [IRAK-1-4 Inhibitor I]
How it was run: (§1)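 K562 cells at 2×10^6 cells/mL were exposed to 10 μM compound for 30 min, then aliquots were heated for 3 min across 48°C-58°C, pooled, and extracted in PBS containing 0.5% NP-40 at 4°C. The supernatant after 21,000xg for 90 min was taken as soluble protein and measured by TMTpro 16plex LC-MS/MS with channel sums equalised. Thermal stability is reported relative to control samples, with values from duplicates. Fold changes are given on a log2 scale.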

ibrutinib = compound: C=CC(=O)N1CCC[C@@H](n2nc(-c3ccc(Oc4ccccc4)cc3)c3c(N)ncnc32)C1 [ibrutinib]
How it was run: as §1

[1] = compound: CC(=O)c1cnc2ccc(-c3cc(Cl)c(O)c(Cl)c3)nc2c1N[C@H]1CC[C@H](CN(C)C)CC1
How it was run: as §1

ralimetinib = compound: CC(C)(C)Cn1c(N)nc2ccc(-c3[nH]c(C(C)(C)C)nc3-c3ccc(F)cc3)nc21 [ralimetinib]
How it was run: as §1

[2] = compound: CC(C)(O)CC(=O)NCCn1ccc2ncnc(Nc3ccc(Oc4cccc(C(F)(F)F)c4)c(Cl)c3)c21
How it was run: as §1

[3] = compound: CC(C)C1=C2N=C(C=C(N2N=C1)NCC3=CC=CC=C3)NCCCCCCN
How it was run: as §1

[4] = compound: CC(C)C[C@@H](C=O)NC(=O)[C@H](CC(C)C)NC(=O)[C@H](CC(C)C)NC(=O)OCc1ccccc1
How it was run: as §1

pinometostat = compound: CC(C)N(C[C@H]1O[C@@H](n2cnc3c(N)ncnc32)[C@H](O)[C@@H]1O)[C@H]1C[C@@H](CCc2nc3cc(C(C)(C)C)ccc3[nH]2)C1 [pinometostat]
How it was run: as §1

[5] = compound: CC1=C(C(CC(=O)N1)C2=CC=C(C=C2)C(F)(F)F)C(=O)NC3=C(C=C4C(=C3)C=NN4)F
How it was run: as §1

[6] = compound: CC1=C(C2=C(C=C1)C(=O)C3=CC=CC=C3N2CCCN)C
How it was run: as §1

[7] = compound: CC1=C(C=C(C=C1)NC(=O)C2=CC(=CC=C2)C(C)(C)C#N)NC3=CC4=C(C=C3)N=CN(C4=O)C
How it was run: as §1

[8] = compound: CC1=C(C=C(C=C1)NC(=O)C2=CC(=CC=C2)N(C)C)NC(=O)C3=CC=C(C=C3)O
How it was run: as §1

[9] = compound: CC1=CC=C(C=C1)SC2=C3C=C(SC3=CN=C2)C(=O)N
How it was run: as §1

[10] = compound: CC1=NC(=CC=C1)C2=C(N=C(N2)C(C)(C)C)C3=CC4=NC=CN=C4C=C3
How it was run: as §1

Nexturastat A = compound: CCCCN(Cc1ccc(C(=O)NO)cc1)C(=O)Nc1ccccc1 [Nexturastat A]
How it was run: as §1

vemurafenib = compound: CCCS(=O)(=O)Nc1ccc(F)c(C(=O)c2c[nH]c3ncc(-c4ccc(Cl)cc4)cc23)c1F [vemurafenib]
How it was run: as §1

[11] = compound: CCCS(=O)(=O)Nc1ccc(F)c(C(=O)c2c[nH]c3ncc(Cl)cc23)c1F
How it was run: as §1

[12] = compound: CCCc1cc(C)[nH]c(=O)c1CNC(=O)c1cc(-c2ccnc(N3CCN(C)CC3)c2)cc2c1cnn2C(C)C
How it was run: as §1

givinostat = compound: CCN(CC)Cc1ccc2cc(COC(=O)Nc3ccc(C(=O)NO)cc3)ccc2c1 [givinostat]
How it was run: as §1

barasertib = compound: CCN(CCCOc1ccc2c(Nc3cc(CC(=O)Nc4cccc(F)c4)[nH]n3)ncnc2c1)CCOP(=O)(O)O [barasertib]
How it was run: as §1

Measured: log2 fold change

NOP53 (UniProt Q9NZM5)
inactive: IRAK-1-4 Inhibitor I -0.209 | ibrutinib 0.018 | [1] 0.303 | ralimetinib 0.212 | [2] 0.411 | [3] 0.233 | [4] 0.089 | pinometostat 0.321 | [5] -0.016 | [7] -0.052 | [8] 0.005 | [9] -0.073 | [10] -0.163 | Nexturastat A 0.264 | vemurafenib -0.154 | [11] -0.147 | [12] 0.204 | givinostat 0.048 | barasertib -0.105
active: [6] -1.19

OXA1L (UniProt Q15070)
inactive: IRAK-1-4 Inhibitor I 0.05 | ibrutinib 0.011 | [1] 0.03 | ralimetinib -0.037 | [2] 0.006 | [3] -0.209 | [4] -0.004 | pinometostat 0 | [5] 0.016 | [6] -0.018 | [7] -0.013 | [8] 0.01 | [9] 0.02 | [10] 0.01 | Nexturastat A -0.021 | vemurafenib 0.022 | [11] -0.013 | [12] -0.049 | givinostat 0.003 | barasertib -0.012

MTHFD1 (UniProt P11586)
UniProt P11586, sequence (P11586 whole entry, looked up): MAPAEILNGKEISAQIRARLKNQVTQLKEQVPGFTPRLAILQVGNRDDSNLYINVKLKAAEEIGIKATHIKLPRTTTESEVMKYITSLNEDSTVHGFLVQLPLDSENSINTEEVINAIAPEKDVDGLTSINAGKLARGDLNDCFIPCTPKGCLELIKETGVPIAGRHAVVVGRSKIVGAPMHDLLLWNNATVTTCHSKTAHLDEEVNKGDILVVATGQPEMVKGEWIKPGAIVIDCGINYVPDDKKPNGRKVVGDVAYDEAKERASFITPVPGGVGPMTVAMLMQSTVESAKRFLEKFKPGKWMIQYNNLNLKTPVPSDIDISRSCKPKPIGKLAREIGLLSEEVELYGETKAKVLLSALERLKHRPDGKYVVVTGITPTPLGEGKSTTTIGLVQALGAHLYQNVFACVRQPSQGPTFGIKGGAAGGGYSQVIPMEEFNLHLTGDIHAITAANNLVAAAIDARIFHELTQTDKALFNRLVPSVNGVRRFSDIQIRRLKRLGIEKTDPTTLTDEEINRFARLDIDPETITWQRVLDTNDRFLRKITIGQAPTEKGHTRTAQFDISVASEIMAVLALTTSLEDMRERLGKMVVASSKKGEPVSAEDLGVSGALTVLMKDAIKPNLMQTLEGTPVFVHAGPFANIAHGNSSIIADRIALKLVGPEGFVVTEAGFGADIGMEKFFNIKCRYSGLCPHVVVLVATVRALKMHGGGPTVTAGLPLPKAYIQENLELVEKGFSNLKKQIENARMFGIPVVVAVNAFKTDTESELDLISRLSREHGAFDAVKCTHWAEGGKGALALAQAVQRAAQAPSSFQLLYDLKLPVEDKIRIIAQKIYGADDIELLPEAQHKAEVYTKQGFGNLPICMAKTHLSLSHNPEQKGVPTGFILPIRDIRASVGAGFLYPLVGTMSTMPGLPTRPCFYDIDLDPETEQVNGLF
inactive: IRAK-1-4 Inhibitor I 0.01 | ibrutinib -0.014 | [1] -0.068 | ralimetinib -0.001 | [2] -0.082 | [3] -0.102 | [4] -0.005 | pinometostat -0.034 | [5] -0.023 | [6] 0.073 | [7] 0.052 | [8] -0.026 | [9] 0.003 | [10] 0.042 | Nexturastat A -0.046 | vemurafenib 0.06 | [11] 0.046 | [12] -0.013 | givinostat 0.048 | barasertib 0.038

MYH10 isoform 3 (UniProt P35580)
UniProt P35580, sequence (P35580 whole entry, looked up): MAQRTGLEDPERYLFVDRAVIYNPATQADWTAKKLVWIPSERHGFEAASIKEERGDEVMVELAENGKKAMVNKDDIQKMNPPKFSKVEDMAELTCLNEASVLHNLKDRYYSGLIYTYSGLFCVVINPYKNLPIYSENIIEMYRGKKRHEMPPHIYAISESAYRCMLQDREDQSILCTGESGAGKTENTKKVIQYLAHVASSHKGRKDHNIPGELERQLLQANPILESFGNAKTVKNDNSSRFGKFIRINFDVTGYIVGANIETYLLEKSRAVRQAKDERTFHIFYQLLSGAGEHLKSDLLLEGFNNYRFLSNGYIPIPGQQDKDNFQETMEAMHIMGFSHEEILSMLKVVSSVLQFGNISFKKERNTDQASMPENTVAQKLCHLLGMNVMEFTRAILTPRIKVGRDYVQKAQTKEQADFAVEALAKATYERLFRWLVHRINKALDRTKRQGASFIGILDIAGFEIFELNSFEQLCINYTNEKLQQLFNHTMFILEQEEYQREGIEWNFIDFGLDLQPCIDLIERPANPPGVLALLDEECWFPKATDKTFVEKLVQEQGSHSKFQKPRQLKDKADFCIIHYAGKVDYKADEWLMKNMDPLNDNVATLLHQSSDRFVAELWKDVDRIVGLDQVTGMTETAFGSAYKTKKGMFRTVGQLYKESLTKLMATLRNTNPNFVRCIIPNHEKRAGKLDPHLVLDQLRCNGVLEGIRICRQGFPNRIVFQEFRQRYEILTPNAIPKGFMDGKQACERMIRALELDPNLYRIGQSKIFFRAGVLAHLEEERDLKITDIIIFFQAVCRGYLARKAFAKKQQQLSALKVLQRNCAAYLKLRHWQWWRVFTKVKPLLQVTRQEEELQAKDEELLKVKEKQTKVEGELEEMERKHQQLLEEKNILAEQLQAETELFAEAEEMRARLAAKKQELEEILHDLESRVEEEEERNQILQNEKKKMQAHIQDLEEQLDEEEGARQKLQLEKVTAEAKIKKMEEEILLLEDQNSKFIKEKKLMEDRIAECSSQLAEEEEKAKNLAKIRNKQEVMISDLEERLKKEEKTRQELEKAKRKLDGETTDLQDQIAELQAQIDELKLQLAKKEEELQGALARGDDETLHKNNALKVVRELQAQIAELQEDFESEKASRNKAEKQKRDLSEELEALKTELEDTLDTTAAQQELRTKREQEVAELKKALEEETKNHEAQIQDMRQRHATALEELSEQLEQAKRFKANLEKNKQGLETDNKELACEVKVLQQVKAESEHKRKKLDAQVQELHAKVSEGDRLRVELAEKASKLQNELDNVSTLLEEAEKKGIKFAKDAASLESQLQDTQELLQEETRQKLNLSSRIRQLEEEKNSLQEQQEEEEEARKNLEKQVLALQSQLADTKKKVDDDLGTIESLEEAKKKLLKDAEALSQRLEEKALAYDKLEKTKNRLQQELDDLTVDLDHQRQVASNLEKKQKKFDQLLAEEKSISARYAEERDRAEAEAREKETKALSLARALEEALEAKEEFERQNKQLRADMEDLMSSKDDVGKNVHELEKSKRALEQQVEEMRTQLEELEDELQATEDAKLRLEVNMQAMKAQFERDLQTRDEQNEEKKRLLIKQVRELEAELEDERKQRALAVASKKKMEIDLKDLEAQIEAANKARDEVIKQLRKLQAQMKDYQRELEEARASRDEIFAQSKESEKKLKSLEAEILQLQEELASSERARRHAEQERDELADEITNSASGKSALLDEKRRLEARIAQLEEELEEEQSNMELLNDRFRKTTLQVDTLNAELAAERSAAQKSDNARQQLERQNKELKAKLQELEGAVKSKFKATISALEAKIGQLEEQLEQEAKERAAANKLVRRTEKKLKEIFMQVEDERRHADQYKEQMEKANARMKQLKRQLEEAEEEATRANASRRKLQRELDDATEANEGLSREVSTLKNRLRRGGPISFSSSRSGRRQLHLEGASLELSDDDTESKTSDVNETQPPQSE
inactive: IRAK-1-4 Inhibitor I 0.024 | ibrutinib -0.022 | [1] -0.011 | ralimetinib -0.04 | [2] -0.069 | [3] -0.05 | [4] -0.001 | pinometostat -0.015 | [5] -0.019 | [6] -0.024 | [7] 0.009 | [8] -0.033 | [9] 0.019 | [10] 0.07 | Nexturastat A -0.05 | vemurafenib 0.028 | [11] 0.05 | [12] 0 | givinostat -0.003 | barasertib 0.038

NECTIN2 (UniProt Q92692)
inactive: IRAK-1-4 Inhibitor I 0.025 | ibrutinib 0.02 | [1] -0.023 | ralimetinib -0.035 | [2] -0.03 | [3] 0.182 | [4] 0.024 | pinometostat 0.009 | [5] -0.015 | [6] 0 | [7] -0.006 | [8] -0.026 | [9] 0.037 | [10] -0.049 | Nexturastat A -0.117 | vemurafenib 0.016 | [11] 0.019 | [12] 0.005 | givinostat -0.025 | barasertib -0.024

NUDT21 (UniProt O43809)
UniProt O43809, sequence (O43809 whole entry, looked up): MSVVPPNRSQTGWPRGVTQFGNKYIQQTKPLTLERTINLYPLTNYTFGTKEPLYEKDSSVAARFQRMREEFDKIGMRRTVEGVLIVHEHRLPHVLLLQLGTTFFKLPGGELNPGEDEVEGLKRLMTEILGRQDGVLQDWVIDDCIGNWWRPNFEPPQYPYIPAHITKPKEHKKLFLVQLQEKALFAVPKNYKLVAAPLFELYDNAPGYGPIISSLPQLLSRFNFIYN
active: [1] -0.33 | [6] 0.246
inactive: IRAK-1-4 Inhibitor I -0.057 | ibrutinib 0.014 | ralimetinib -0.022 | [2] 0.077 | [3] 0.066 | [4] 0.034 | pinometostat -0.022 | [5] -0.005 | [7] 0.052 | [8] 0.077 | [9] -0.007 | [10] 0.019 | Nexturastat A 0 | vemurafenib 0.02 | [11] -0.053 | [12] -0.013 | givinostat -0.033 | barasertib -0.023

NAT14 (UniProt Q8WUY8)
UniProt Q8WUY8, sequence (Q8WUY8 whole entry, looked up): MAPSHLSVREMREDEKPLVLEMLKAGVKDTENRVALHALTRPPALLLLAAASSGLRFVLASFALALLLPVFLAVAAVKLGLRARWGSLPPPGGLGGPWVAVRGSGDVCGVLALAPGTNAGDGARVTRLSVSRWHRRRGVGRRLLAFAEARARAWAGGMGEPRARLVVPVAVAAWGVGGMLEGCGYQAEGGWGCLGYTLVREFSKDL
inactive: IRAK-1-4 Inhibitor I -0.061 | ibrutinib 0.019 | [1] -0.033 | ralimetinib -0.028 | [2] -0.257 | [3] -0.185 | [4] 0.027 | pinometostat -0.074 | [5] 0.022 | [6] -0.187 | [7] 0.012 | [8] -0.054 | [9] 0.011 | [10] 0.031 | Nexturastat A 0.227 | vemurafenib 0.054 | [11] -0.051 | [12] -0.103 | givinostat -0.043 | barasertib 0.027

MYH11 isoform 2 (UniProt P35749)
inactive: IRAK-1-4 Inhibitor I 0.035 | ibrutinib -0.013 | [1] 0.028 | ralimetinib -0.016 | [2] -0.107 | [3] 0.056 | [4] -0.002 | pinometostat -0.042 | [5] 0.027 | [6] -0.024 | [7] 0.009 | [8] 0.057 | [9] -0.003 | [10] 0.004 | Nexturastat A -0.014 | vemurafenib 0.051 | [11] -0.006 | [12] -0.253 | givinostat 0.032 | barasertib 0.057

NIBAN1 (UniProt Q9BZQ8)
active: [3] -0.277
inactive: IRAK-1-4 Inhibitor I -0.125 | ibrutinib 0 | [1] -0.163 | ralimetinib 0.084 | [2] -0.07 | [4] 0.037 | pinometostat 0.068 | [5] -0.002 | [6] 0.02 | [7] 0.05 | [8] -0.036 | [9] 0.102 | [10] 0.01 | Nexturastat A 0.077 | vemurafenib 0.046 | [11] 0.083 | [12] 0.039 | givinostat 0.05 | barasertib 0.063

MRPS2 (UniProt Q9Y399)
inactive: IRAK-1-4 Inhibitor I -0.043 | ibrutinib 0.109 | [1] -0.011 | ralimetinib -0.02 | [2] -0.035 | [3] -0.03 | [4] 0.08 | pinometostat 0.002 | [5] 0.002 | [6] -0.079 | [7] 0.075 | [8] -0.049 | [9] -0.018 | [10] 0.029 | Nexturastat A 0.049 | vemurafenib 0.126 | [11] 0.041 | [12] -0.084 | givinostat -0.044 | barasertib -0.031

MON2 isoform 5 (UniProt Q7Z3U7)
inactive: IRAK-1-4 Inhibitor I 0.013 | ibrutinib -0.036 | [1] -0.005 | ralimetinib 0.097 | [2] -0.076 | [3] -0.088 | [4] 0.004 | pinometostat 0.048 | [5] -0.022 | [6] 0.055 | [7] -0.002 | [8] -0.009 | [9] -0.036 | [10] 0.018 | Nexturastat A 0 | vemurafenib 0.017 | [11] 0.085 | [12] 0.046 | givinostat 0.029 | barasertib 0.039

NBN (UniProt O60934)
UniProt O60934, sequence (O60934 whole entry, looked up): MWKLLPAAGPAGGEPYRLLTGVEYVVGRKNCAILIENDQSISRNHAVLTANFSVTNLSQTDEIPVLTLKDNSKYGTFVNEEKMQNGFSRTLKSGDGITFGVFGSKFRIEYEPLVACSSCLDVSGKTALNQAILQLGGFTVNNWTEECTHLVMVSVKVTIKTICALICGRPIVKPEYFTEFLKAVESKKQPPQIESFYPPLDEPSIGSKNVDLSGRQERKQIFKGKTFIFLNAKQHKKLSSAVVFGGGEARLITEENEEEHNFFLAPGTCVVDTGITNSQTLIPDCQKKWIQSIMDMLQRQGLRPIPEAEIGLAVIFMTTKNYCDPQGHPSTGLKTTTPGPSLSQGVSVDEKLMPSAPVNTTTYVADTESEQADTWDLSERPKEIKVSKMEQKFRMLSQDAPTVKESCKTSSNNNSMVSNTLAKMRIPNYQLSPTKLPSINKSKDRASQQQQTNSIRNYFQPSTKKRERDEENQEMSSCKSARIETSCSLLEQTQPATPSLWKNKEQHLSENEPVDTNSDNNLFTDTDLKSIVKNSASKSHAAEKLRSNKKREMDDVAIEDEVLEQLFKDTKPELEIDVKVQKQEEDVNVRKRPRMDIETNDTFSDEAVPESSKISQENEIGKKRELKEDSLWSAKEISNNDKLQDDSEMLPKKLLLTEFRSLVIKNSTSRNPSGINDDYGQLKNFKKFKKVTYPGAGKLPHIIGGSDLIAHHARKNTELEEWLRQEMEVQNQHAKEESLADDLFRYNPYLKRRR
inactive: IRAK-1-4 Inhibitor I -0.009 | ibrutinib -0.008 | [1] -0.147 | ralimetinib -0.028 | [2] -0.062 | [3] -0.025 | [4] 0.007 | pinometostat 0.009 | [5] -0.029 | [6] -0.02 | [7] 0.017 | [8] -0.008 | [9] -0.01 | [10] 0.014 | Nexturastat A -0.03 | vemurafenib 0.081 | [11] 0.047 | [12] 0.04 | givinostat 0.054 | barasertib 0.022

MRPS9 (UniProt P82933)
active: [6] -0.243
inactive: IRAK-1-4 Inhibitor I -0.061 | ibrutinib 0.024 | [1] -0.022 | ralimetinib -0.023 | [2] 0.001 | [3] -0.059 | [4] 0.07 | pinometostat 0.018 | [5] -0.048 | [7] 0.053 | [8] -0.025 | [9] -0.029 | [10] 0.02 | Nexturastat A 0.057 | vemurafenib -0.043 | [11] 0.053 | [12] -0.019 | givinostat 0.026 | barasertib -0.043

OSBPL8 (UniProt Q9BZF1)
UniProt Q9BZF1, sequence (Q9BZF1 whole entry, looked up): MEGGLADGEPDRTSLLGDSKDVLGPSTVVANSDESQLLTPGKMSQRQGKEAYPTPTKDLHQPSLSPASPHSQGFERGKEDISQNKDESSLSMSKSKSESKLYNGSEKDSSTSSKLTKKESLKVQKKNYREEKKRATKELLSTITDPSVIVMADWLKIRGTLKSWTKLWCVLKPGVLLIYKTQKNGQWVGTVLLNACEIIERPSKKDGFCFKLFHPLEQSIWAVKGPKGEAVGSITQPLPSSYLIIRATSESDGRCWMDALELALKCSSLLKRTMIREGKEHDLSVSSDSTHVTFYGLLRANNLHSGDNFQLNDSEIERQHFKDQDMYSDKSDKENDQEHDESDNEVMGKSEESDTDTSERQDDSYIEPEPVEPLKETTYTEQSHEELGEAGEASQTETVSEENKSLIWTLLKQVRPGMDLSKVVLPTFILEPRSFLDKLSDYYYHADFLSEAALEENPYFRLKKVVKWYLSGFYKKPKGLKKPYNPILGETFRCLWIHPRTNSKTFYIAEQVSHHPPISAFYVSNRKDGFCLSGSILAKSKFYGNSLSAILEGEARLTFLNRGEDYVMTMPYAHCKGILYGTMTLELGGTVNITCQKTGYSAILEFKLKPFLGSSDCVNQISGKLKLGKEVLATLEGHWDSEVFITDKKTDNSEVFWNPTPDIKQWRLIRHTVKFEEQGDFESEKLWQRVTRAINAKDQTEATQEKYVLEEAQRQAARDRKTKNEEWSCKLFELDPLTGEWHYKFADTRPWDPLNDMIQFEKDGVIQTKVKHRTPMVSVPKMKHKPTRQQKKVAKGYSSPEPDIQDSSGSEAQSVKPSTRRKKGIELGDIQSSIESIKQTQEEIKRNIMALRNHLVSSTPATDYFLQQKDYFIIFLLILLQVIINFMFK
inactive: IRAK-1-4 Inhibitor I -0.148 | ibrutinib -0.042 | [1] -0.204 | ralimetinib 0.199 | [2] -0.019 | [3] -0.378 | [4] 0.046 | pinometostat 0.201 | [5] -0.076 | [6] 0.045 | [7] 0.209 | [8] 0.011 | [9] 0.009 | [10] -0.027 | Nexturastat A 0.109 | vemurafenib 0.074 | [11] 0.035 | [12] 0.309 | givinostat -0.03 | barasertib 0.094

NUCKS1 (UniProt Q9H1E3)
active: [6] -0.454
inactive: IRAK-1-4 Inhibitor I 0.094 | ibrutinib -0.018 | [1] 0.208 | ralimetinib -0.054 | [2] 0.018 | [3] 0.138 | [4] -0.029 | pinometostat -0.061 | [5] 0.021 | [7] -0.036 | [8] 0.065 | [9] -0.014 | [10] 0.044 | Nexturastat A -0.061 | vemurafenib 0.017 | [11] -0.061 | [12] -0.076 | givinostat -0.004 | barasertib 0.008
